Source: PubChem BioAssay AID1159580 (chemical genetic matrix, 2015)
Several values for one entry are separate records, joined by “and”; a condition that tells them apart may be missing. Equal entries are not always repeated. The campaign covered roughly 5,500 compounds. About 2,000 (36%) were called active. Another 18% or so got no clear call; they are omitted. Rule as the data show it: active = normalized growth mostly below about 0.91 (no sharp cut-off); inconclusive = no clear call, values can overlap the other calls; inactive = mostly above about 0.92. Some of the results follow.

Test: chemical genetic growth profiling, strain panel (AID 1159580);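 also: tested at 20 µM; growth read once vehicle control cultures reached saturation at 30 °C; 1 = growth at the plate median or of vehicle wells; lower values mean less growth of the strain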
Settings: S. cerevisiae deletion strains, growth OD

Measured: normalized growth

C[C@@H]1O[C@@H](OC[C@H]2OC(Oc3c(-c4ccc(OCCO)c(OCCO)c4)oc4cc(OCCO)cc(O)c4c3=O)[C@H](O)[C@@H](O)[C@@H]2O)[C@H](O)[C@H](O)[C@H]1O (stereo not given in full)
inactive: locus YAL013W, strain DEP1, active compounds read low 0.994 | locus YAL021C, strain ccr4, active compounds read low 0.972 | locus YAL026C, strain drs2, active compounds read low 0.973 | locus YAL030W, strain snc1, active compounds read low 0.946 | locus YBL061C, strain skt5, active compounds read low 0.974 | locus YBR009C, strain hhf1, active compounds read low 0.981 | locus YBR021W, strain FUR4, active compounds read low 1.02 | locus YBR023C, strain chs3, active compounds read low 0.956 | locus YBR171W, strain sec66, active compounds read low 0.945 | locus YBR229C, strain ROT2, active compounds read low 0.961 | locus YBR231C, strain swc5, active compounds read low 0.962 | locus YBR279W, strain paf1, active compounds read low 0.967 | locus YCL011C, strain gbp2, active compounds read low 0.952 | locus YCL016C, strain dcc1, active compounds read low 0.984 | locus YCL029C, strain bik1, active compounds read low 1.01 | locus YCL061C, strain MRC1, active compounds read low 0.973 | locus YCL069W, strain vba3, active compounds read low 0.966 | locus YCR088W, strain abp1, active compounds read low 0.969 | locus YDL005C, strain med2, active compounds read low 0.963 | locus YDL035C, strain GPR1, active compounds read low 0.945 | locus YDL040C, strain nat1, active compounds read low 0.972 | locus YDL074C, strain BRE1, active compounds read low 1.01 | locus YDL101C, strain DUN1, active compounds read low 0.979 | locus YDL185W, strain tfp1, active compounds read low 0.973 | locus YDL192W, strain arf1, active compounds read low 0.992 | locus YDR001C, strain nth1, active compounds read low 0.943 | locus YDR069C, strain doa4, active compounds read low 0.931 | locus YDR101C, strain arx1, active compounds read low 1.04 | locus YDR137W, strain rgp1, active compounds read low 0.938 | locus YDR159W, strain sac3, active compounds read low 0.94 | locus YDR162C, strain NBP2, active compounds read low 0.985 | locus YDR195W, strain ref2 0.892 | locus YDR297W, strain sur2, active compounds read low 0.974 | locus YDR318W, strain mcm21, active compounds read low 0.963 | locus YDR334W, strain swr1, active compounds read low 0.916 | locus YDR335W, strain msn5, active compounds read low 0.958 | locus YDR388W, active compounds read low 0.994 | locus YDR392W, strain spt3, active compounds read low 1.02 | locus YDR502C, strain sam2, active compounds read low 0.995 | locus YEL003W, strain gim4, active compounds read low 0.968 | locus YEL037C, strain rad23, active compounds read low 0.955 | locus YEL061C, strain CIN8 (second series), active compounds read low 0.947 | locus YEL061C, strain CIN8, active compounds read low 0.997 | locus YER015W, strain faa2, active compounds read low 0.984 | locus YER016W, strain bim1, active compounds read low 0.96 | locus YER110C, active compounds read low 0.978 | locus YER111C, strain swi4, active compounds read low 0.963 | locus YER155C, strain BEM2 (second series), active compounds read low 0.974 | locus YER155C, strain BEM2, active compounds read low 1 | locus YER167W, strain BCK2, active compounds read low 1.01 | locus YFR010W, strain ubp6, active compounds read low 0.946 | locus YGL078C, strain dbp3, active compounds read low 0.996 | locus YGL086W, strain mad1, active compounds read low 1.03 | locus YGL167C, strain pmr1, active compounds read low 0.933 | locus YGL173C, strain kem1, active compounds read low 0.993 | locus YGL227W, strain vid30, active compounds read low 0.938 | locus YGL240W, strain doc1, active compounds read low 0.958 | locus YGL248W, strain PDE1, active compounds read low 0.965 | locus YGL253W, strain hxk2, active compounds read low 0.965 | locus YGR078C, strain PAC10, active compounds read low 0.984 | locus YGR135W, strain pre9, active compounds read low 0.97 | locus YGR252W, strain gcn5, active compounds read low 0.947 | locus YHR013C, strain ard1, active compounds read low 0.973 | locus YHR027C, strain rpn1, active compounds read low 0.958 | locus YHR030C, strain SLT2, active compounds read low 1 and 0.999 | locus YHR079C, strain IRE1 (second series), active compounds read low 1 | locus YHR079C, strain IRE1, active compounds read low 1.02 | locus YHR094C, strain hxt1, active compounds read low 0.969 | locus YHR129C, strain ARP1, active compounds read low 0.99 | locus YHR142W, strain chs7, active compounds read low 0.958 | locus YHR200W, strain rpn10, active compounds read low 0.983 | locus YIL066C, strain RNR3, active compounds read low 0.972 | locus YIL073C, strain SPO22, active compounds read low 0.969 | locus YIL125W, strain kgd1, active compounds read low 0.991 | locus YIR030C, strain dcg1, active compounds read low 0.993 | locus YJL092W, strain hpr5, active compounds read low 0.967 | locus YJL095W, strain BCK1 (second series), active compounds read low 0.967 | locus YJL095W, strain BCK1, active compounds read low 0.972 and 1.01 | locus YJL115W, strain asf1, active compounds read low 0.948 | locus YJL129C, strain trk1, active compounds read low 0.954 | locus YJL134W, strain LCB3, active compounds read low 0.99 | locus YJL154C, strain vps35, active compounds read low 0.958 | locus YJL164C, strain tpk1, active compounds read low 0.995 | locus YJL166W, strain qcr8, active compounds read low 0.971 | locus YJL168C, strain set2, active compounds read low 0.993 | locus YJL187C, strain SWE1 (second series), active compounds read low 0.983 | locus YJR043C, strain POL32, active compounds read low 0.972 | locus YJR066W, strain TOR1, active compounds read low 0.941 | locus YJR075W, strain HOC1, active compounds read low 0.983 | locus YKL009W, strain mrt4, active compounds read low 0.978 | locus YKL068W, active compounds read low 0.973 | locus YKL085W, strain MDH1 (second series), active compounds read low 0.981 | locus YKL085W, strain MDH1, active compounds read low 0.981 | locus YKL160W, strain elf1, active compounds read low 0.986 | locus YKL190W, strain CNB1, active compounds read low 0.992 | locus YKR001C, strain vps1, active compounds read low 0.994 | locus YKR026C, strain gcn3, active compounds read low 0.946 | locus YKR091W, strain srl3, active compounds read low 0.974 | locus YLL001W, strain dnm1, active compounds read low 0.963 | locus YLL026W, active compounds read low 0.947 | locus YLL041C, strain sdh2, active compounds read low 0.959 | locus YLR027C, strain aat2, active compounds read low 0.964 | locus YLR039C, strain RIC1, active compounds read low 1.07 | locus YLR058C, strain SHM2, active compounds read low 0.978 | locus YLR102C, strain apc9, active compounds read low 0.986 | locus YLR113W, strain HOG1, active compounds read low 1.01 | locus YLR221C, strain rsa3, active compounds read low 0.986 | locus YLR258W, strain gsy2, active compounds read low 0.971 | locus YLR262C, strain YPT6 (second series), active compounds read low 0.961 | locus YLR262C, strain YPT6, active compounds read low 1.08 | locus YLR268W, strain sec22, active compounds read low 1.03 | locus YLR320W, strain mms22, active compounds read low 1.01 | locus YLR330W, strain CHS5, active compounds read low 1 | locus YLR342W, strain FKS1 (second series), active compounds read low 0.985 | locus YLR342W, strain FKS1, active compounds read low 0.974 | locus YLR357W, strain rsc2, active compounds read low 0.947 | locus YLR370C, strain arc18, active compounds read low 0.954 | locus YLR371W, strain rom2, active compounds read low 0.963 | locus YLR384C, strain iki3, active compounds read low 0.962 | locus YLR418C, strain cdc73, active compounds read low 0.959 | locus YML016C, strain PPZ1, active compounds read low 0.996 | locus YML032C, strain rad52, active compounds read low 0.952 | locus YML120C, strain ndi1, active compounds read low 0.963 | locus YML124C, strain tub3, active compounds read low 1.01 | locus YMR058W, strain fet3, active compounds read low 0.959 | locus YMR078C, strain ctf18, active compounds read low 0.988 | locus YMR125W, strain sto1, active compounds read low 0.948 | locus YMR129W, active compounds read low 0.972 | locus YMR205C, strain PFK2, active compounds read low 0.977 | locus YMR223W, strain ubp8, active compounds read low 0.985 | locus YMR231W, strain pep5, active compounds read low 0.971 | locus YMR307W, strain GAS1, active compounds read low 1.01 | locus YNL067W, strain RPL9B, active compounds read low 0.978 | locus YNL071W, strain lat1, active compounds read low 0.971 | locus YNL128W, strain TEP1, active compounds read low 0.998 | locus YNL183C, strain NPR1, active compounds read low 0.936 | locus YNL209W, strain ssb2, active compounds read low 0.958 | locus YNL233W, strain BNI4, active compounds read low 0.993 | locus YNL248C, strain rpa49, active compounds read low 0.973 | locus YNL250W, strain rad50, active compounds read low 0.984 | locus YNL271C, strain bni1, active compounds read low 0.993 | locus YNL298W, strain CLA4, active compounds read low 0.973 | locus YNL307C, strain MCK1, active compounds read low 0.988 | locus YNL322C, strain KRE1 (second series), active compounds read low 0.949 | locus YNR049C, strain mso1, active compounds read low 0.965 | locus YNR052C, strain pop2, active compounds read low 0.99 | locus YOL012C, strain htz1 1.9 | locus YOL147C, strain pex11, active compounds read low 0.991 | locus YOR001W, strain rrp6, active compounds read low 0.962 | locus YOR061W, strain CKA2, active compounds read low 0.954 | locus YOR069W, strain VPS5, active compounds read low 0.994 | locus YOR070C, strain gyp1, active compounds read low 0.977 | locus YOR080W, strain dia2, active compounds read low 0.943 | locus YOR083W, strain WHI5, active compounds read low 0.987 | locus YOR106W, strain vam3, active compounds read low 0.943 | locus YOR136W, strain idh2, active compounds read low 0.984 | locus YOR144C, strain elg1, active compounds read low 0.986 | locus YOR184W, strain ser1, active compounds read low 0.987 | locus YOR231W, strain MKK1, active compounds read low 1.03 | locus YOR265W, strain rbl2, active compounds read low 0.963 | locus YOR270C, strain vph1, active compounds read low 0.94 | locus YOR290C, strain snf2, active compounds read low 0.972 | locus YOR316C, strain cot1, active compounds read low 0.982 | locus YPL051W, strain arl3, active compounds read low 0.956 | locus YPL055C, strain LGE1, active compounds read low 0.994 | locus YPL078C, strain atp4, active compounds read low 0.952 | locus YPL106C, strain sse1, active compounds read low 0.925 | locus YPL240C, strain hsp82, active compounds read low 0.972 | locus YPL241C, strain CIN2, active compounds read low 1 | locus YPL256C, strain CLN2, active compounds read low 1.01 | locus YPR119W, strain clb2, active compounds read low 0.996 | locus YPR141C, strain kar3, active compounds read low 0.974 | locus YPR163C, strain tif3, active compounds read low 0.993 | locus YPR167C, strain met16, active compounds read low 0.99 | strain wtn01, active compounds read low 1.02
